The source of these data is PubChem BioAssay (NCI).

Test systems include HCT-15 colon; HT29 colon; U251 CNS; SK-MEL-5 melanoma; UACC-62 melanoma; LOX IMVI melanoma; SK-MEL-28 melanoma; SK-MEL-2 melanoma; EKVX NSCLC; SN12C renal; UO-31 renal; TK-10 renal; ACHN renal; CAKI-1 renal; A498 renal; CCRF-CEM leukemia; MOLT-4 leukemia; SNB-19 CNS; SNB-75 CNS; PC-3 prostate.
Common to all, as to assay: NCI-60 one-dose screen, 48 h (100 = growth as untreated, 0 = no growth, -100 = all killed)
Holding throughout (conditions): 10 µM unless noted

The structures appear in SMILES notation. This is part of a sample that, as a whole, favours compounds with a hit. Of some 83,000 tested, about 20% had one in any assay.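 The test compound was applied at a single concentration to cells in 96-well plates for 48 hours, and percent growth was recorded.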 Unmarked numbers belong to inactive results. The source made the active and inactive calls. Rule for the calls: active = growth percent below 10; inactive = the rest.

On to `CSC1=CC(=O)c2ccccc2C1=O`, for which the growth is 101% in the test on HCT-15 colon; 103% with HT29 colon; 92.2% with U251 CNS; 89.4% in the test with SK-MEL-5 melanoma; 79.7% in the test on UACC-62 melanoma; 68.5% with LOX IMVI melanoma. The growth with SK-MEL-28 melanoma was 113%; in the test with SK-MEL-2 melanoma, 96.1%; in the test on EKVX NSCLC it was 89.6%; in the test on SN12C renal it was 97%; with UO-31 renal, 28%; with TK-10 renal, 97.9%. Moreover, the growth with ACHN renal was 24%; in the test on CAKI-1 renal it was 33.6%; in the test with A498 renal, 91.5%; in the test on CCRF-CEM leukemia, -16.7% (active); in the test on MOLT-4 leukemia, -21.7% (active).

For `CSc1nnc(-c2sc3nnc(-c4ccccc4)c(-c4ccccc4)c3c2O)o1`, the growth in the test with HCT-15 colon is 54.6%; in the test on HT29 colon, 107%; in the test on SNB-19 CNS, 66.4%; with U251 CNS, 62.9%; in the test with SK-MEL-5 melanoma, 83.5%; in the test on UACC-62 melanoma, 58.9%. In addition, the growth is 85.5% in the test on SK-MEL-28 melanoma; 102% in the test with SK-MEL-2 melanoma; 77.5% in the test with EKVX NSCLC; 75.7% in the test on SN12C renal; 100% with TK-10 renal; 83.6% in the test on ACHN renal. Further, the growth in the test on CAKI-1 renal is 43.5%; in the test on MOLT-4 leukemia, 61.8%.

With `CN(C)C(=S)SCN1C(=O)c2ccc([N+](=O)[O-])cc2S1(=O)=O`, the growth with HCT-15 colon was 95.2%; in the test with SNB-75 CNS, 99.9%; with SNB-19 CNS, 94.3%; with U251 CNS, 93.5%; in the test with SK-MEL-5 melanoma it was 101%; with UACC-62 melanoma, 92.2%. The growth in the test on LOX IMVI melanoma was 92.9%; with SK-MEL-28 melanoma, 109%; in the test on EKVX NSCLC, 93.7%; in the test with SN12C renal, 93.1%; with UO-31 renal it was 83.1%; in the test on TK-10 renal, 108%. Also, the growth in the test with CAKI-1 renal was 96%; in the test with A498 renal, 92.6%; in the test on CCRF-CEM leukemia, 50.6%; in the test on MOLT-4 leukemia, 91.6%.

Turning to `COc1c(Cl)ccc2c(-c3nc4cc(Cl)c(F)cc4s3)cc(=O)oc12`, the growth in the test on HCT-15 colon is 82%; in the test with HT29 colon, 5.31% (active); with U251 CNS, 99.1%; in the test with PC-3 prostate, 84.3%; with UACC-62 melanoma, 91.7%; in the test on LOX IMVI melanoma it was -80.2% (active). Also, the growth in the test with SK-MEL-28 melanoma is 111%; with SK-MEL-2 melanoma it was 37.7%; in the test on SN12C renal, 96.3%; in the test on UO-31 renal, -88.8% (active); in the test with ACHN renal, 47.8%; with CAKI-1 renal, 34.4%. Besides, the results for the growth in the test with A498 renal, with CCRF-CEM leukemia and with MOLT-4 leukemia were 107%, -68% (active) and 44.3%, respectively.

On to `CCCCCCCC/C=C\CCCCCCCCOc1cccc(CC(=O)NCC[N+](C)(C)C)c1`, for which the growth in the test with HCT-15 colon was 91.7%; in the test with HT29 colon, 48.3%; in the test with SNB-19 CNS, 60.1%; in the test with SK-MEL-5 melanoma, 90.8%; in the test with UACC-62 melanoma it was 80.8%; in the test on LOX IMVI melanoma it was 89%. Also, the growth is 99.6% with SK-MEL-28 melanoma; 106% in the test on SK-MEL-2 melanoma; 92.6% in the test with EKVX NSCLC; 69.7% in the test with SN12C renal; 92.6% in the test with UO-31 renal; 68.6% with TK-10 renal. The growth in the test with ACHN renal was 93.4%; with CAKI-1 renal, 71.2%; with CCRF-CEM leukemia it was 78%; in the test with MOLT-4 leukemia it was 92.9%.

For the compound `O=C(NCc1ccco1)C1CCN(S(=O)(=O)c2ccc(Cl)cc2)CC1`, the growth was 70.6% in the test with HCT-15 colon; 83.2% in the test on HT29 colon; 84.3% in the test with SNB-19 CNS; 83% with U251 CNS; -43.6% (active) in the test on PC-3 prostate; 75.7% in the test with SK-MEL-5 melanoma. The growth is 69.8% in the test on UACC-62 melanoma; 77.1% with LOX IMVI melanoma; 85.5% in the test on SK-MEL-28 melanoma; 82.6% with SK-MEL-2 melanoma; 78.3% in the test on SN12C renal; 57.5% in the test with UO-31 renal. Besides, the growth in the test on TK-10 renal was 104%; in the test with ACHN renal it was 83.5%; in the test with CAKI-1 renal, 70.4%; with A498 renal, 59%; in the test on CCRF-CEM leukemia it was -22.6% (active); in the test on MOLT-4 leukemia, 47.2%.

Take `COc1cccc(Nc2nc(NCCO)c3ccccc3n2)c1`: the growth with HCT-15 colon is 88.6%; in the test with HT29 colon, 100%; in the test on SNB-19 CNS it was 76.9%; in the test with U251 CNS, 73.7%; with PC-3 prostate, 24.4%; with SK-MEL-5 melanoma, 78.2%. Further, the growth with UACC-62 melanoma was 67.1%; in the test on LOX IMVI melanoma, 75%; in the test on SK-MEL-28 melanoma it was 91.7%; in the test with SK-MEL-2 melanoma it was 103%; in the test with SN12C renal, 81.6%; in the test on UO-31 renal, 74.4%. Moreover, the growth in the test on ACHN renal was 79.7%; in the test with CAKI-1 renal, 70.6%; in the test on A498 renal, 43.8%; in the test on CCRF-CEM leukemia, 22.4%; in the test with MOLT-4 leukemia it was 48.1%.

`COc1cc(-c2ccc3cc(OC)c(OC)c(OC)c3c2)cc(OC)c1OC`: the growth with HCT-15 colon was 42.8%; in the test on HT29 colon, 32.6%; in the test on SNB-19 CNS, 85.4%; with U251 CNS, 69%; in the test with PC-3 prostate, 49.5%; in the test on UACC-62 melanoma it was 68.1%. Further, the growth with LOX IMVI melanoma is 62.8%; in the test on SK-MEL-28 melanoma, 61%; in the test with SK-MEL-2 melanoma, 61%; with EKVX NSCLC, 65.7%; with SN12C renal, 92.9%; in the test with UO-31 renal it was 35.5%. Besides, the growth is 85.7% in the test on TK-10 renal; 79.8% with ACHN renal; 42.5% in the test with CAKI-1 renal; 77.3% with A498 renal; 55.2% in the test with CCRF-CEM leukemia; 83.9% with MOLT-4 leukemia.
